The source made the active and inactive calls. Unless noted, the rule behind the calls is not given here.
Key:
[1] = system: Wnt5a (protein binding on small-molecule microarray); test: Wnt5a binders on small-molecule microarray, primary screen, biophysical, 635/667 nm fluorescence (AID 1142); details: 635 nm fluorescence, higher = more signal;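 note: fluorescence read at 667 nm with signal to noise per printed feature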
[2] = cell viability in Huh7 cells, primary screen, cytotoxicity control for HCV replication inhibitor project, CellTiter-Glo luminescence, basal, 48 h (AID 1143); details: Huh7 HCV replicon, higher = more signal, called active from +8 up or from −8 down;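 note: Huh7 hepatoma cells carrying a hepatitis C replication reporter with no stimulus; test concentration not given here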
[3] = P. aeruginosa biofilm formation inhibitors, primary screen, PAO1 strain, BacTiter-Glo luminescence, LB-PBS (AID 1144); details: 12 h, higher = more signal
[4] = CREB reporter modulators without forskolin, primary screen, cell-based, PC12, CRE-LacZ reporter, unstimulated (AID 1145); details: no forskolin, luminescence, 4.5 h, higher = more signal, called active from +8 up or from −8 down
[5] = CREB reporter modulators under forskolin, primary screen, cell-based, PC12, CRE-LacZ reporter, forskolin-stimulated (AID 1146); details: luminescence, 4.5 h, higher = more signal, called active from +8 up or from −8 down;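 note: PC12 cells with 6xCRE LacZ reporter stimulated by forskolin 10 µM; beta-galactosidase reporter signal reflecting CREB driven transcription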
[6] = target: Streptavidin (Streptomyces avidinii) (UniProt P22629); test: streptavidin binders on small-molecule microarray, primary screen, artefact control for SMM compound annotation, biophysical, 635/667 nm fluorescence (AID 1147); details: streptavidin binding, higher = more signal;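 note: signal reflects streptavidin binding to arrayed compounds as a control protein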
[7] = small-molecule binders of probe aInhba, primary screen, biochemical, small-molecule microarray, 635/667 nm fluorescence (AID 1148); details: higher = more signal;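 note: score merges 667nm spot fluorescence with signal-to-noise for antibody binding to printed compounds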
Torsin-1A (Homo sapiens) [8] = target: Torsin-1A (Homo sapiens) (UniProt O14656); test: torsin A binders from cell lysate, primary screen, small-molecule microarray, wild-type, 635/667 nm (AID 1149); details: COS7 hTOR1A-WT lysate, 635 nm fluorescence, higher = more signal
Torsin-1A (Homo sapiens) [9] = target: Torsin-1A (Homo sapiens) (UniProt O14656); test: small-molecule binders of mutant TOR1A in lysate, primary screen, cell lysate, small-molecule microarray, COS7 lysate, 635/667 nm fluorescence (AID 1150); details: COS7 hTOR1A mutant lysate, 635 nm fluorescence, higher = more signal;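 note: score pools 667 nm emission and signal to noise measuring lysate protein binding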
[10] = system: Sonic hedgehog protein (Shh); test: small-molecule binders of Shh protein, primary screen, biochemical, small-molecule microarray, 635/667 nm fluorescence (AID 1151); details: small-molecule microarray binding, 635 nm fluorescence; higher = more signal;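 note: Shh protein binding to compounds spotted on small-molecule microarray slides; score combines spot fluorescence intensity with signal-to-noise across triplicate slides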

Sequence of Torsin-1A (Homo sapiens) (O14656 whole entry, looked up): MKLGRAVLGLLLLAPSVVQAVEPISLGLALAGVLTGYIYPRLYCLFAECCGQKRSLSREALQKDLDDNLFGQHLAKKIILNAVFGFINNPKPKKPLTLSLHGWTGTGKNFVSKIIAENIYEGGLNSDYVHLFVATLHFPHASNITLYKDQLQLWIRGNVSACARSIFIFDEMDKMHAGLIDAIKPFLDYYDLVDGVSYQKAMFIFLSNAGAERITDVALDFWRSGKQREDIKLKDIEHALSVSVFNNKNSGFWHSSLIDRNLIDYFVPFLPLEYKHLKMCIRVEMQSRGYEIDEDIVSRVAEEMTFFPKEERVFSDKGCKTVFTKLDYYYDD
Sequence of Streptavidin (Streptomyces avidinii) (P22629 whole entry, looked up): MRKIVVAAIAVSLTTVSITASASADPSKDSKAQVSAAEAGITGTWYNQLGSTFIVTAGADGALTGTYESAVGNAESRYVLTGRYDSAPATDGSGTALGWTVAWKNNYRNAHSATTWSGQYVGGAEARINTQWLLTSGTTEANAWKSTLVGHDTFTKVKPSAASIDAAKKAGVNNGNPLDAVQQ

Structure (SMILES)	composite z-score [1]	z-score [2]	z-score [3]	z-score [4]	z-score [5]	composite z-score [6]	composite z-score [7]	composite z-score (Torsin-1A (Homo sapiens) [8])	composite z-score (Torsin-1A (Homo sapiens) [9])	composite z-score [10]
CCCCCN1CC=CC23O[C@@H]4C=CCOC(=O)[C@@H]4[C@H]2C(=O)N(CCCO)[C@@H]3C1=O (stereo not given in full)	-0.465	-2.93 (inactive)	-1.87 (inactive)	-1.85 (inactive)	-0.771 (inactive)	-0.866	-0.208	2.03	2.31	1.25
CCOc1cc(C(O)C2C=CC3C(=O)N(c4ccccc4)C(=O)C3N2Nc2ccc([N+](=O)[O-])cc2)ccc1O (stereo not given)	-0.0182	-1.04 (inactive)	-0.222 (inactive)	2.28 (inactive)	0.507 (inactive)	0.439	-0.101	-0.431	0.196	-0.231
CS(=O)(=O)CCOC(=O)C1=CC(CCCO)=CC(c2cccs2)N(Cc2cc3c(cc2Br)OCO3)C=C1C(=O)OCCS(C)(=O)=O (stereo not given)	0.567	-1.26 (inactive)	0.00546 (inactive)	-0.583 (inactive)	0.72 (inactive)	2.16	0.086	1.3	1.16	0.759
NC(=O)NCC#Cc1ccc2c(c1)[C@]1(C(=O)N2)[C@H](C(=O)N2CCCCCCC2)[C@H]2C(=O)O[C@H](c3ccccc3)[C@H](c3ccccc3)N2[C@@H]1c1ccc(OCCO)cc1	0.683	-0.416 (inactive)	-0.0789 (inactive)	0.619 (inactive)	0.0646 (inactive)	2.11	0.563	0.92	0.304	0.679
COc1ccc(CCNC(=O)[C@@]2(Sc3ccc(C)cc3)CC(=O)N(Cc3ccccc3Cl)[C@@H]2c2ccc(CO)cc2I)cc1	-0.234	-2.2 (inactive)	0.0319 (inactive)	0.569 (inactive)	1.12 (inactive)	-0.539	0.12	-0.794	-0.491	0.153
COc1ccc(C#Cc2ccc3c(c2)[C@]2(C(=O)N3)[C@H](c3ccc(O)cc3)N3[C@H](c4ccccc4)[C@H](c4ccccc4)OC(=O)[C@H]3[C@@H]2C(=O)NC[C@H](O)c2ccccc2)cc1	0.365	-3.5 (inactive)	-0.654 (inactive)	-0.0246 (inactive)	-1.12 (inactive)	0.153	-0.0606	0.215	0.488	1.05
O=c1cccc(CCc2ccccc2)o1	-0.187	-0.908 (inactive)	0.624 (inactive)	1.08 (inactive)	1.03 (inactive)	-0.0374	0.0357	-0.221	-0.15	0.943

Source: PubChem BioAssay
